Source: PubChem
The list is not random: actives were taken first. Their share in the collection is about 1.5%.
PP5 inh: blocks human protein phosphatase 5 activity | P53041 | purified PP5c, OMFP substrate fluorescence | inhibition, % at 6.7 µM | 320,000 compounds, 0.18% hits | AID 1987;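 active means inhibition above the campaign's mean inhibition across all tested compounds plus 3 SD, cut at about 9.5% in these data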
STK33 kinase inh: blocks human STK33 kinase activity | purified STK33, MBP phosphorylation, ADP-Glo luminescence | Q9BYT3 | 320,000 compounds, 0.073% hits | inhibition, % at 10 µM;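 active means inhibition at or above 25%, using the most active replicate where run in duplicate; inactive means inhibition below 25%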
Target sequence (Q9BYT3 whole entry, looked up): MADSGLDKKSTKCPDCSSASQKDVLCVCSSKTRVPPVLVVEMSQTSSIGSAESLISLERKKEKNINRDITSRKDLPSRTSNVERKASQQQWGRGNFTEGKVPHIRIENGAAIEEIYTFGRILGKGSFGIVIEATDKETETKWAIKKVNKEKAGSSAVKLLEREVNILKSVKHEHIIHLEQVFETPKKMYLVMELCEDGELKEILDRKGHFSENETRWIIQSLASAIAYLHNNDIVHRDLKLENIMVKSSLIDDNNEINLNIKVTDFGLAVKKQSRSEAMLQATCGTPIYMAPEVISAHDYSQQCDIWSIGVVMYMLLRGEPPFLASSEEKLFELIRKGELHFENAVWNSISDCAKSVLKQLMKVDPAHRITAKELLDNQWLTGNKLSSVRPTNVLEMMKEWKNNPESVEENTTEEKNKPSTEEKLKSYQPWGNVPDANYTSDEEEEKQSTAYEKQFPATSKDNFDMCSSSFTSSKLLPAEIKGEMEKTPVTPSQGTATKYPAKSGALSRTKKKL
HIF act: HIF pathway transcriptional activation; U2OS HRE-luciferase reporter, luminescence; normalized: DMSO 0%, desferrioxamine 100%; activation, % at 7.5 µM (by protocol); 300,000 compounds, 0.32% hits; AID 1910;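 active means mean activation of at least 10% of the iron chelator positive control signal, with at least half of replicates also reaching 10%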
PP1 inh: blocks human PP1-alpha phosphatase, a PP5 counter-screen | 320,000 compounds, 0.9% hits | purified PP1alpha, OMFP fluorescence | inhibition, % at 6.7 µM | P62136;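 active means inhibition above the mean inhibition of all tested compounds plus 3 SD, computed separately for each screening campaign, cut at about 15% in these data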
Dyrk1A ADPGlo: inhibitors of rat Dyrk1A kinase; 310,000 compounds, 0.43% hits; inhibition, % at 12.5 µM; ADP-Glo luminescence, NFATc1 peptide; AID 504441; in the data active means inhibition above about 50%
A number is an active result; . = inactive; / = no result shown.

SMILES	PP5 inh	STK33 kinase inh	HIF act	PP1 inh	Dyrk1A ADPGlo
CCNC(=O)COc1cccc(C(=O)NCc2ccccc2)c1	.	.	75	.	.
CC(c1ccco1)N(C(=O)c1ccccc1NS(=O)(=O)c1ccc(Cl)c([N+](=O)[O-])c1)c1ccccn1 (stereo not drawn)	.	.	.	.	.
O=c1[nH]cc(S(=O)(=O)N2CCN(c3cccc(Cl)c3)CC2)c(=O)[nH]1	.	.	.	.	.
CCCCn1c(N)c(N(CC(C)C)C(=O)c2cccc(OCc3ccccc3)c2)c(=O)[nH]c1=O	.	.	.	.	.
Cc1ccc(Cn2nnc3c(=O)[nH]c(C4CCN(S(=O)(=O)c5ccc(C)cc5)CC4)nc32)cc1	.	.	.	.	.
CCOc1ccccc1NC(=O)c1cccc2ccccc12	.	.	.	.	/
CC(C)(C)c1ccc(-c2nnc(N)o2)cc1	.	.	.	.	.
S=C(N/N=C/c1cccc2ccccc12)Nc1cccc(Cl)c1	.	.	220	.	.
CC(=O)NC1C(=O)N(CCN2CCOCC2)c2ccc(C)cc21 (stereo not drawn)	.	.	.	57	.
Cc1nc(-c2ccccn2)nc(SCC(=O)c2ccccc2)c1Cl	.	.	.	15	.
COc1ccccc1NC(=O)COc1ccc2c(c1)OCO2	.	.	.	.	.
O=C(O)c1ccc(NC2=C/C(=N/S(=O)(=O)c3ccccc3)c3ccccc3C2=O)cc1	/	/	/	/	80
O=C(Nc1nnc(CSCc2ccc(F)cc2)s1)c1cccc([N+](=O)[O-])c1	.	.	.	.	53
Cc1ccc(C(=O)c2ccccc2C(=O)OCC(=O)NCC2CCCO2)cc1 (stereo not drawn)	.	.	.	.	.
Cc1ccc(NC(=O)CC(=O)c2ccc([N+](=O)[O-])cc2)cc1S(=O)(=O)Nc1cccc(Cl)c1	.	.	.	17	.
CSc1ccc(/C=C/C(=O)NC(=O)c2ccccc2O)cc1	.	.	.	.	.
COC(=O)C1=C(C)Nc2c(c(=O)n(C)c(=O)n2C)C1c1ccc(Cl)cc1 (stereo not drawn)	.	.	.	.	.
CCCCn1c(SCC(=O)NC2CC2)nnc1-c1ccncc1	.	.	.	.	.
CCC1(C(=O)OC)NC(c2ccco2)C2C(=O)N(c3ccc(F)cc3)C(=O)C21 (stereo not drawn)	.	.	.	.	.
CCC(C)[C@H]1CNCCN1CCc1cc(C(F)(F)F)cc(C(F)(F)F)c1 (stereo partly drawn)	.	.	.	.	.
CC(Oc1ccc2c3c(c(=O)oc2c1)CCCC3)C(=O)NCC(O)c1ccccc1 (stereo not drawn)	.	.	64	.	/
COc1cccc(NC(=S)N(CCCN2CCOCC2)Cc2cn(C)c3ccccc23)c1	.	.	351	.	.
O=C(CN1C(=O)COc2ccc(Cl)cc21)Nc1ccc2c(c1)OCCO2	.	.	82	.	.
Cc1ccc(NC(=O)c2cccc(C(=O)Nc3ccc(C)cc3C(=O)O)c2)c(C(=O)O)c1	.	37	.	.	.
COc1ccc(CCNC(=O)c2cc(C(C)C)on2)cc1OC	.	.	.	.	.
SMILES	PP5 inh	STK33 kinase inh	HIF act	PP1 inh	Dyrk1A ADPGlo
O=C(CS(=O)Cc1ccccc1Cl)Nc1ccccc1Cl (stereo not drawn)	.	.	.	.	.
CCc1ccc(NC(=O)C2CCCN2c2nn3c(=O)cc(C)nc3s2)cc1 (stereo not drawn)	.	.	.	.	.
N#CCC(=O)N/N=C\c1ccccc1OC/C=C/c1ccccc1	.	.	.	.	.
CCN1C(=O)CC(c2ccccc2)N(C2CCCC2)c2nc(Nc3ccc(C(=O)NC4CCN(C)CC4)cc3OC)ncc21 (stereo not drawn)	/	47	/	/	.
Cc1ccc(CNC(=O)NC2CCCCC2)cc1	.	.	18	.	.
CN(CC(=O)Nc1ccccc1Oc1ccccc1)Cc1ccccc1F	.	.	129	.	.
O=C(CN(c1cccc(Br)c1)S(=O)(=O)c1ccccc1)N/N=C/c1cc([N+](=O)[O-])ccc1O	.	.	.	16	.
CCN(CC)C(=O)C1CCCN(c2ccc([N+](=O)[O-])cc2/C=N/NC(=O)c2cccc(Br)c2)C1 (stereo not drawn)	.	.	.	17	.
O=C(Nc1cccc(-c2nc3ccccc3[nH]2)c1)c1cccc(NC(=O)c2ccco2)c1	.	.	.	16	.
O=C(NCCCc1nc2ccccc2[nH]1)c1ccc(F)cc1	.	.	.	.	.
Cc1cc(C(=O)COC(=O)C2=COCCO2)c(C)n1-c1cccc(F)c1	.	.	.	.	.
C#CCOCCOCCOCCNc1nc(N2CCN(C(=O)CCCCCCCCCCNC(=O)[C@H](CO)n3cc(CCCCCN)nn3)CC2)nc(N2CCN(C(=O)CCCCCCCCCCNC(=O)[C@H](CCCN=C(N)N)n3cc(C[C@@H](C)CC)nn3)CC2)n1	.	.	/	57.4	/
C/C(=N\O)C(=O)Nc1ccccc1	.	.	231	.	.
O=C(Nc1cc(C(=O)Nc2ccccc2C(=O)O)cc(C(=O)Nc2ccccc2C(=O)O)c1)c1ccccc1	.	49	.	.	.
CN(c1ccc([N+](=O)[O-])cc1C(N)=O)C1CCCCC1	.	.	.	.	.
N#Cc1ccccc1NC(=O)C1SC(=Nc2ccccc2)C(C(=O)Nc2ccc(Cl)cc2)=C1N (stereo not drawn)	.	.	.	.	/
Cc1nn(-c2ccccc2)c2nc(-c3ccncc3)cc(C(=O)NCc3ccco3)c12	.	.	.	.	.
CC1(C)CC(=O)C=C(Nc2cccc(Cl)c2Cl)C1	.	.	.	.	.
CCC(C)[C@H]1CNC(=S)N1CCc1cc(C(F)(F)F)cc(C(F)(F)F)c1 (stereo partly drawn)	9.6	.	.	.	.
Fc1ccc(CN2CCN(C(c3ccccc3)c3ccccc3)CC2)cc1	.	.	.	16	/
Clc1ccccc1Sc1ccc(-c2ccccn2)s1	.	.	.	.	/
O=[N+]([O-])c1ccccc1S(=O)(=O)NCCSCc1ccco1	.	.	/	17	.
Cc1nc(C(=O)Nc2ccc(Cl)cc2Cl)nn1-c1cc(OC(C)C)c(Cl)cc1Cl	.	.	15	.	.
COc1ccc2nc(NC(=O)c3cccs3)sc2c1	.	.	21	.	/
N#Cc1ccc(-c2csc(NNC(=O)c3ccc(Br)cc3)n2)cc1	.	.	9.7	.	.
SMILES	PP5 inh	STK33 kinase inh	HIF act	PP1 inh	Dyrk1A ADPGlo
COc1ccc(C(=O)N2CCN(c3cccc(Cl)c3)CC2)cc1	.	.	.	.	.
O=C(Nc1ccccc1-c1ccccc1)c1ccc(Br)o1	.	36	.	.	.
O=c1ccc(S(=O)(=O)N2CCCC2)cn1Cc1ccc(Cl)cc1Cl	.	.	/	.	/
COc1ccc(NC(=O)c2cccs2)cn1	.	.	19	.	/
Cc1c(/C=C/C(=O)c2ccc(C(C)C)cc2)cnn1C	.	.	.	.	.
CC(C)(C)NC(=O)CSc1nc2ccc(NC(=O)CSc3nnnn3Cc3ccccc3)cc2s1	.	.	.	16	.
Nc1c(C(=O)Nc2ccc(Br)cc2)sc2nc(-c3ccco3)ccc12	.	.	.	16	.
Cc1n[nH]c(=S)n1/N=C/c1ccc(-c2ccc(Cl)cc2)o1	.	.	.	.	/
COc1ccc([C@H]2CC(=O)C=C(c3cccc(OC)c3OC)C2)cc1OC	.	.	/	.	.
N/C(Cc1ccc(Cl)cc1)=N\OC(=O)C1CCCCC1	.	.	.	.	.
